Tests used:
Format in all cases: functional
Plasmodium falciparum [1] = test: GSK_TCMDC: Inhibition of Plasmodium falciparum 3D7 in whole red blood cells, using parasite LDH activity as an index of growth. Test compounds present at 2uM
Plasmodium falciparum [2] = test: GSK_TCMDC: Inhibition of Plasmodium falciparum Dd2 in whole red blood cells, using parasite LDH activity as an index of growth. Test compounds present at 2uM
HepG2 = test: GSK_TCMDC: Percent inhibition of human HepG2 cell line. Test compounds present at 10uM.

Row | SMILES | Inhibition (Plasmodium falciparum [1]) [%] | Inhibition (Plasmodium falciparum [2]) [%] | Inhibition (HepG2) [%]
1 | CC1(C)N=C(N)N=C(N)N1c1cccc(I)c1.Cl | 95 | 85 | 68
2 | CCOc1cc(/C=N/Nc2nc3ccccc3[nH]2)ccc1OCc1ccc([N+](=O)[O-])cc1 | 100 | 1 | 2
3 | CC(NC(C)c1cccc(Cl)c1)C(=O)Nc1cc(C(F)(F)F)ccc1N1CCOCC1 (centres undefined) | 89 | 33 | 30
4 | Cc1nn(-c2ccc(Cl)cc2)c2[nH]c(CN3CCN(c4cccc(Cl)c4)CC3)cc(=O)c12 | 98 | 98 | 0
5 | CCC1N=C(N)N=C(N)N1OCc1cccc2ccccc12 (centres undefined) | 93 | 1 | 66
6 | COc1ccc(C(F)(F)F)cc1N1CCN(CCCCNC(=O)c2ccc(NC(=O)c3ccc(Cl)cc3)cc2)CC1 | 94 | 1 | 12
7 | Cc1ccc(F)cc1-c1cc(N2CCCN(C(=O)c3ccc(Br)o3)CC2)ncn1 | 94 | 91 | 0
8 | CC(C)(C)c1ccc(-c2cc(C(=O)N[C@@H](CO)C(=O)O)on2)cc1.CC(C)(C)c1ccc(-c2nocc2C(=O)N[C@@H](CO)C(=O)O)cc1 | 87 | 0 | 1
9 | O=C(NCCCCN1CCC(c2ccc3c(c2OCC2COCO2)CCCC3)CC1)c1ccc(-c2ccc(C(F)(F)F)cc2)cc1 (centres undefined) | 99 | 45 | 91
10 | O=C(C1CCCCC1)N1CCOC(CCN2CCC(c3ccccc3)CC2)(c2ccc(Cl)c(Cl)c2)C1 (centres undefined) | 92 | 86 | 6
11 | Cc1cnc2ccc(NS(=O)(=O)c3ccc4c(Cl)cccc4c3)cc2c1N1CCNCC1.Cl | 100 | 3 | 24
12 | O=C(Nc1ccc(Cl)cc1F)N[C@H]1CCN(CCCCCNC(=O)C2CC2c2ccc(Cl)c(Cl)c2)C1 (some centres undefined) | 87 | 0 | 29
13 | O=C(Nc1ccc(OC2CCN(Cc3ccsc3)C2)c(Cl)c1)c1ccc2ncccc2c1.O=C(O)C(F)(F)F (centres undefined) | 88 | 10 | 84
14 | COCCn1c(-c2nc(-c3ccc(F)cc3)cnc2N)nc2ccccc21 | 98 | 98 | 16
15 | Cc1nc(NCCCn2ccnc2)cc(-c2cncc(-c3ccc(OC(F)(F)F)cc3)c2)n1 | 99 | 11 | 2
16 | Fc1ccc(-c2cc(NCCCn3ccnc3)nc(-c3cccnc3)n2)cc1 | 99 | 70 | 11
17 | C[C@H](CNc1ccnc(Nc2ccc3[nH]c(=O)[nH]c3c2)n1)c1ccccc1 | 99 | 2 | 50
18 | FC(F)(F)CNc1nc(Nc2ccc3ncccc3c2)nc2[nH]ccc12.O=C(O)C(F)(F)F | 87 | 83 | 37
19 | CCOc1c(CNCCCNc2cc(=O)c3ccccc3[nH]2)cc(I)cc1C(C)(C)C.Cl | 100 | 89 | 17
20 | O=[N+]([O-])c1cccc(Nc2cncc(-c3ccc(CO)cc3)c2)c1 | 85 | 96 | 16
21 | COc1cc2c(cc1OC)CN(CCCCc1ccc(NC(=O)c3cc(Cl)cc(Cl)c3)cc1)CC2 | 95 | 4 | 21

Row | SMILES | Inhibition (Plasmodium falciparum [1]) [%] | Inhibition (Plasmodium falciparum [2]) [%] | Inhibition (HepG2) [%]
22 | COc1ccc(N2CCN(CCc3ccc(NC(=O)c4ccc([N+](=O)[O-])cc4)cc3)CC2)c(OC)c1 | 83 | 0 | 45
23 | C=CCN(C(=O)c1ccc(Cl)c([N+](=O)[O-])c1)c1nc(-c2ccccc2)cs1 | 100 | 99 | 0
24 | Cl.O=C(Nc1ccc2c(c1)CCNCC2)c1ccc(-c2ccc(Cl)cc2)cc1 | 96 | 38 | 71
25 | O=C(Nc1ccc2c(c1)CCN(C1CCC1)CC2)c1cn(-c2ccccc2)nc1-c1ccccc1.O=C(O)C(F)(F)F | 100 | 10 | 38
26 | N=C(N)c1ccc(NCc2cccc(C(=O)O)c2)cc1.O=C(O)C(F)(F)F | 84 | 79 | 7
27 | CCCCn1c(Sc2ccc(C#N)c([N+](=O)[O-])c2)nnc1-c1ccc(OC)cc1 | 93 | 61 | 12
28 | C[C@@H](NC(=O)NC(CCN1CCC2(CC1)CN(S(C)(=O)=O)c1ccccc12)c1ccc(Cl)c(Cl)c1)c1ccccc1 (some centres undefined) | 92 | 88 | 15
29 | COc1cc(Cc2cnc(N)nc2N)cc(OCCCOc2ccccc2)c1OC | 94 | 2 | 7
30 | O=C(Nc1ccc(F)cc1)NC1CCN(c2ccnc3ccccc23)C1.O=C(O)C(F)(F)F (centres undefined) | 92 | 2 | 9
31 | Clc1cc(Cl)c2cc(CNCCCNc3ccc4ccccc4n3)[nH]c2c1.O=C(O)C(F)(F)F | 99 | 54 | 98
32 | FC(F)(F)c1cccc(CNCC2CCN(Cc3ccc4c(c3)OCO4)CC2)c1.O=C(O)C(F)(F)F | 100 | 19 | 21
33 | CC1CCc2c(C(=O)N3CCc4ccccc4C3)csc2C1 (centres undefined) | 99 | 75 | 9
34 | CCN(CC)CCCSc1ccc(-c2ccc(SCCCN(CC)CC)cc2)cc1 | 87 | 30 | 38
35 | Cc1[nH]c2ccccc2c1CC1CCN(CC2CCN(C(=O)/C=C/c3ccc(Cl)c(Cl)c3)CC2)CC1 | 92 | 14 | 34
36 | CCCCOc1ccc(-n2c(Nc3ccccc3)nc3cc(S(N)(=O)=O)ccc32)cc1 | 90 | 72 | 0
37 | COc1ccc(-n2ccnc2SCC(=O)Nc2cc(C(F)(F)F)ccc2Cl)c(OC)c1 | 98 | 76 | 0
38 | O=c1cc(NCCCNCc2cc(F)cc(C(F)(F)F)c2)[nH]c2ccccc12 | 92 | 15 | 0
39 | COc1cc(C)nc2ccc(NC(=O)Nc3ccc([N+](=O)[O-])cc3C)cc12 | 90 | 52 | 10
40 | O=C(NCCCCN1CCCC2c3cccc(O)c3CCC21)c1ccc(-c2ccccc2)cc1 (centres undefined) | 93 | 4 | 18
41 | Nc1ncnc2cc(-c3cccc(NC(=O)Nc4ccccc4)c3)sc12 | 94 | 33 | 4
42 | COc1cc2nc(C)nc(Nc3cccc(Br)c3)c2cc1OC.Cl | 100 | 82 | 0

Row | SMILES | Inhibition (Plasmodium falciparum [1]) [%] | Inhibition (Plasmodium falciparum [2]) [%] | Inhibition (HepG2) [%]
43 | Cl.N=C(N)NN=Cc1cc2ccccc2c2ccccc12 | 100 | 63 | 25
44 | Cn1cc(-c2ccnc3[nH]c(-c4cccc(CNC5CCC(O)CC5)c4)cc23)cn1.O=C(O)C(F)(F)F (centres undefined) | 95 | 82 | 48
45 | Br.Cc1cc(C)c(CON2C(=N)N=C(N)NC2(C)C)cc1C | 92 | 93 | 65
46 | Cl.O=S(=O)(Nc1cc2c(cc1OCCCN1CCCCC1)CCNCC2)c1ccc(-c2ccc(Cl)cc2)cc1 | 100 | 19 | 77
47 | CC1(C)CN2CCCC2c2cc(NC(=O)/C=C/c3ccccc3Cl)ccc21.Cl (centres undefined) | 88 | 76 | 20
48 | Clc1cccc(CNC2CCN(CC3CCCCC3)CC2)c1.O=C(O)C(F)(F)F | 97 | 24 | 4
49 | COc1ccc2nccc([C@@H](O)CN3CCC(NCCOc4ccc(F)cc4[N+](=O)[O-])CC3)c2c1.O=C(O)C(=O)O | 99 | 92 | 8
50 | COc1cc2c(cc1N(C(C)C)S(=O)(=O)c1sc3ccc(Cl)cc3c1C)CCNCC2.Cl | 91 | 70 | 98
51 | COc1ccc(-c2ccc(NC(=O)c3ccc(Cl)cc3)cc2)cc1CN1CCC(O)CC1.O=C(O)C(F)(F)F | 89 | 15 | 20
52 | O=C(/C=C/c1ccc(Cl)c(Cl)c1)NCCCCCN1CCCN(C(=O)Nc2cccc(F)c2)CC1 | 97 | 4 | 20
53 | Br.CC1(C)NC(N)=NC(=N)N1OCCc1ccccc1 | 96 | 95 | 70
54 | Oc1ccc2[nH]c(-c3cccc(F)c3)nc2c1CN1CCCC1 | 100 | 47 | 0
55 | Cc1ccc(S(=O)(=O)NC2CCN(CCNC(=O)Nc3cc(C)nc4ccccc34)C2)cc1 (centres undefined) | 97 | 42 | 0
56 | CC(=O)Nc1ncc(C(=O)Nc2cccc(-c3cccc(-c4nc5cc(C(F)(F)F)ccc5[nH]4)c3)c2)s1 | 100 | 99 | 76
57 | CC(=O)Nc1nnc(SCc2c(C)cc(C(C)(C)C)cc2C)s1 | 98 | 91 | 3
58 | Cc1ccc(NC(=O)Nc2ccc(Cn3ncc(N4CCCNCC4)c(Cl)c3=O)cc2)cc1.O=C(O)C(F)(F)F | 84 | 13 | 35
59 | Cc1nc(-c2ccc(-c3ccc(C(=O)Nc4ccc(Cl)c(N5CCN(C)CC5)c4)cc3)c(C)c2)no1 | 100 | 47 | 23
60 | Nc1nc(N)c2c(ccn2Cc2cc3c(cc2Cl)OCO3)n1 | 98 | 11 | 67
61 | O=C(Nc1ccc(Cl)cc1)Nc1ccc(-c2cccc(-c3nc4ccccc4[nH]3)c2)cc1 | 100 | 78 | 69
62 | CC(C)N1CCN(C(CN2CCN(CCCOc3ccccc3-c3ccccc3)CC2)c2ccc(F)cc2)CC1.Cl (centres undefined) | 100 | 96 | 98
63 | Cc1ccc(S(=O)(=O)N2CCN(C(=O)c3cc(-c4cccs4)n[nH]3)CC2)c(C)c1 | 85 | 81 | 0
